Screening data (PubChem)
TexasRed autofl: Texas Red region autofluorescence. Compound fluorescence, Texas Red channel, 547/618 nm; hits give high values. max dye-equivalent concentration, M. 59,000 compounds, 0.06% hits; in the data active = max dye-equivalent concentration above about 10 nM; inconclusive = between about 1.1 nM and that limit
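Dye-equivalent concentrations come from scaling compound signal (ex 547, em 618 nm) to six Texas Red standard concentrations run on every plate, after 15 min room-temperature incubation in pH 8.0 Tris (100 mM).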
A488 fluor: compound autofluorescence in A488 spectral region. compound autofluorescence, A488 spectral region, dye equivalency; Compound Type: qHTS ECL - MLSMR. 59,000 compounds, 0.1% hits. max dye equivalency, M
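Compounds pin-transferred into 100 mM Tris buffer, pH 8.0, incubated 15 min at room temperature, then imaged with 480 nm excitation/540 nm emission filters. Fluorescence converted to Alexa 488 dye-equivalent concentration via an on-plate six-point A488 standard curve.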
A647 autofl: compound fluoresces in the A647 spectral region; max dye-equivalent concentration, M; 59,000 tested, under 10 active; Compound fluorescence, A647 channel (570/671 nm), Tris buffer;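 note: values scaled relative to a standard on each plate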
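Each compound's intrinsic fluorescence at 570 nm excitation and 671 nm emission is measured across its concentration series in 100 mM Tris, pH 8.0, after 15 min at room temperature, and reported relative to an A647 curve.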
Fluorescein autfl: compound autofluorescence in fluorescein spectral region; max fluorescein-equivalent concentration, M; Compound autofluorescence, 480/540 nm, fluorescein-equivalent; hits give high values; 59,000 compounds, 0.91% hits; AID 593; in the data active = max fluorescein-equivalent concentration above about 10 nM; inconclusive = between about 1.1 nM and that limit
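In this qHTS profile, compound fluorescence was measured with a 480 nm/540 nm filter pair following a 15-min room-temperature incubation in 100 mM Tris (pH 8.0). A six-point fluorescein series on each plate served for normalization.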
Rhodamine autofl: rhodamine region autofluorescence; Rhodamine-region fluorescence, 547/598 nm, Tris buffer; hits give high values; max dye-equivalent concentration, M; 59,000 compounds, 0.05% hits; in the data active = max dye-equivalent concentration above about 11 nM; inconclusive = between about 1.1 nM and that limit
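Compounds in 100 mM Tris buffer, pH 8.0, were incubated 15 min at room temperature, then read at 547 nm excitation and 598 nm emission. Fluorescence was normalized against a per-plate six-point rhodamine standard curve as dye-equivalent concentration.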
Resorufin fluor: resorufin region autofluorescence | 59,000 compounds, 0.04% hits | Compound fluorescence, resorufin region 547/598 nm, buffer; hits give high values | max dye-equivalent concentration, M
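Intrinsic fluorescence profiled in the resorufin window (ex 547 nm, em 598 nm) after 15 min at room temperature in pH 8.0 Tris buffer (100 mM); responses normalized against a six-point resorufin standard series as dye-equivalent concentration.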
Numbers without * were called inactive; i = inactive; ? = inconclusive. Compounds with a hit are over-represented: about 0.9% of the library has one in this group of screens. Unless noted, the rule behind the calls is not given here.

SMILES	TexasRed autofl	A488 fluor	A647 autofl	Fluorescein autfl	Rhodamine autofl	Resorufin fluor
N=c1oc2c3c4c(cc2cc1C(=O)Nc1ccccc1)CCCN4CCC3	?	2.5e-08M*	4.8e-08	4.7e-07M*	?	i
Nc1ccn([C@@H]2O[C@@H](CO)[C@@H](O)[C@H]2O)c(=O)n1	i	i	1e-08	?	i	i
O=C(CC1NC(=O)NC1=O)Nc1cccc2ccccc12 (configuration not stated)	i	?	1e-09	4.3e-08M*	i	i
Cc1ccc(-c2cc(-c3nnc(SCC(=O)N(C)CCC#N)n3N)c3ccccc3n2)cc1	i	i	1.1e-09	1.1e-08M*	i	i
Cc1cc(OCC(=O)NCCN2CCOCC2)ccc1Br	i	i	2.6e-08	2.3e-08M*	i	i
CC1(C)[C@@H](O)CC[C@@]2(C)[C@H]1CC[C@]1(C)[C@H]2C(=O)C=C2[C@@H]3C[C@@](C)(C(=O)O)CC[C@]3(C)CC[C@@]21C	i	i	3e-08	?	i	i
CN(C)c1ncc2nc(-c3cccs3)c(=O)n(CCC#N)c2n1	i	?	9.3e-09	3.7e-08M*	i	i
C=CCOC(=O)C(C#N)c1nc2ccccc2nc1N1CCN(Cc2ccccc2)CC1 (configuration not stated)	?	i	1e-09	?	i	i
CC(C)(C)OC(=O)[C@H]([C@@H]1N[C@@H](C(=O)O)C(C)(C)S1)N1C(=O)c2ccccc2C1=O	i	i	1e-09	i	i	i
CCC(=O)c1ccc(OCC(=O)N2CCc3cc(OC)c(OC)cc3C2)cc1	i	i	5.8e-09	?	i	i
N#Cc1c(N)sc(=S)c2c1CCCC2	?	?	1e-08	6.8e-08M*	i	i
CC(=O)Nc1nc2n(n1)C(c1ccc(F)cc1)C=C(c1ccccc1)N2 (configuration not stated)	i	i	4.1e-08	1.4e-08M*	i	i
CCOC(=O)c1sc(N)c(C#N)c1CSc1nc2ccc(OCC)cc2[nH]1	i	i	6.6e-09	i	i	i
CCc1cccc2c3c([nH]c12)[C@](CC)(CC(=O)O)OCC3	i	i	4.8e-08	?	i	i
COc1ccc(O)c(C(=O)c2cc(C#N)c(=O)n(CCN3CCOCC3)c2)c1	i	i	1e-09	i	i	i
CC(=O)c1c[nH]c2ccc(C)cc2c1=O	i	i	5.5e-09	?	i	i
COc1ccc(C2C=C(c3ccc(Cl)cc3)Nc3nc(NC(C)=O)nn32)cc1 (configuration not stated)	i	i	3.5e-09	2.8e-08M*	i	i
O=C(NCc1ccccc1F)C1CCN(C(=O)NCc2ccccc2)CC1	i	i	1.5e-08	i	i	i
CCN(CC)c1ccc2cc(C(=O)Nc3cccnc3N3CCOCC3)c(=O)oc2c1	i	?	1.6e-08	4e-08M*	i	i
CC1(C)S[C@@H]2[C@H](NC(=O)C(N)c3ccccc3)C(=O)N2[C@H]1C(=O)O (some centres not stated)	i	i	1e-09	?	i	i
COc1cccc(=O)c2c(C)oc(C)c12	i	?	3.6e-08	7.1e-08M*	i	i
Oc1cc(CN2COc3ccccc32)c(O)cc1CNC1CCCCC1	i	i	1.8e-09	i	i	i
O=c1cc(-c2ccc(O)c(O)c2)oc2cc(O[C@@H]3O[C@@H](CO)[C@@H](O)[C@@H](O)[C@H]3O)cc(O)c12	i	i	1e-09	?	i	i
Nc1ccc(C(=O)O)c(O)c1	i	i	1e-09	?	i	i
CC1(C)S[C@@H]2[C@H](NC(=O)COc3ccccc3)C(=O)N2[C@H]1C(=O)O (tested in a mixture with another compound)	i	i	2.9e-08	1.9e-08M*	i	i
SMILES	TexasRed autofl	A488 fluor	A647 autofl	Fluorescein autfl	Rhodamine autofl	Resorufin fluor
CC(C)(C(=O)O)c1ccc([C@@H](O)CCCN2CCC(C(O)(c3ccccc3)c3ccccc3)CC2)cc1	?	i	2.1e-08	?	i	i
COc1ccc(-c2coc3ccc(O[C@@H]4O[C@@H](COC(C)=O)[C@@H](OC(C)=O)[C@@H](OC(C)=O)[C@H]4OC(C)=O)cc3c2=O)cc1	i	i	6.3e-09	i	i	i
Cc1ccc(N2C(=O)C3C(C2=O)C(C(=O)c2ccc(Cl)cc2)N2CCCC32)cc1 (configuration not stated)	i	?	3.5e-08	3.1e-08M*	i	i
COc1ccc2c(C)cc(SCC(=O)N3CCOCC3)nc2c1	i	?	3.7e-08	5.9e-08M*	i	i
CCCOc1ccc(N)cc1N	i	i	1e-09	1.9e-08M*	i	i
Cc1cccc(C)c1NC(=O)CN1CCN(CCCC(c2ccc(F)cc2)c2ccc(F)cc2)CC1	i	i	4.4e-09	1e-08M*	i	i
CCOC(=O)N1CCN(c2ccc(Cl)c(Cl)c2)CC1	i	i	2.4e-09	i	i	i
COc1cccc2cc(-c3nc(-c4cccs4)cs3)c(=O)oc12	i	i	1e-09	2.4e-08M*	i	i
COc1ccccc1/C=c1\sc2nc(-c3ccco3)nn2c1=O	i	i	6.3e-09	i	i	i
Oc1ccccc1C(Sc1nc2ccccc2s1)Sc1nc2ccccc2s1	i	i	4.2e-08	?	i	i
CN1CCC2(CC1)C1CN(C)CC=C1C(C#N)=C(N)C2(C#N)C#N (configuration not stated)	i	?	2.1e-09	6e-08M*	i	i
Nc1ncnc2c1ncn2[C@@H]1O[C@@H](C(=O)NC2CC2)[C@H](O)[C@@H]1O	?	i	8.7e-09	?	i	i
CCN1C(=O)/C(=C2\C=Cc3ccccc3N2CC)OC1=S	?	3.8e-08M*	1.1e-08	8e-07M*	2.2e-08M*	2.2e-08M*
